Measurements from PubChem BioAssay (NCATS).
Values without a mark were called inactive. Active and inactive are the calls of the source. Calls come from the whole dose curve; as a rule, active = well fitted curve in the direction sought with a large enough effect; inconclusive = small, poorly fitted or top-dose-only effect, or another doubt; inactive = no such curve, though single readings can be large or run the other way.

assay: Validation qHTS assay for inhibitors of Activation Induced Cytidine Deaminase (AID): UDG Counterscreen signal (AID 1347427); details: biochemical UDG counterscreen, fluorescence signal; series mostly up to 115 µM; activity, negative = inhibition: at the top concentration; note: 0% is about no effect
Text: Assay Provider (PI) Patricia Gearhart Ph.D.
National Institute on Aging
National Institute of Health (NIH), Bethesda, MD
Assay Provider (PI) Rahul Kohli Ph.D.
Perelman School of Medicine
University of Pennsylvania, Philadelphia, PA
Activation-Induced Deaminase (AID) is a cytosine deaminase which converts cytosine into uracil within stretches of ssDNA. The presence of uracil in DNA initiates a cascade of mutagenic DNA repair to introduce point mutations and DNA double strand breaks. Specific targeting of AID to the immunoglobulin heavy chain loci (Igh) promotes mutagenesis in the antibody variable region for somatic hypermutation (SHM) or switch regions leading to class switch recombination (CSR). However, AID also plays a role in accumulating unnecessary mutations across the genome. Mis-targeting of AID results in the initiation of tumor development and leads to greater drug resistance among cancer cells when continually expressed. To identify an AID inhibitor, a small molecule library will be screened in collaboration with NCATS core facility at NIH. To confirm biological function, inhibitors will be examined in an in vitro murine B-cell activation assay and subsequent secondary validation screens. Top molecules will be further screened to identify inhibitory efficacy against a wild type primary splenocytes assay. Using these approaches, we hope to identify a small molecule with great efficacy and low toxicity for use as a molecular probe to further characterize AID's intricacies, or even as a therapeutic.
A FRET based analysis of cytosine deamination, was developed to identify potential inhibitors of AID catalytic activity. This screen has two signal output, Read 1 evaluates the AID inhibition response. The second readout (Read 2) evaluates UDG response and is uses as a counterscreen to exclude false positive inhibitors. Inhibition in AID and inactivity in the UDG signal is the desired outcome for this assay.
SEQUENCE No. (e.g., 1, 2, 3, etc.); […] (e.g., Cells, Incubation, Reagent, etc.); VALUE; DESCRIPTION
1a; Reagent; 3 uL; [4/3x] 1 uM AID/2.67 U/mL UDG
1b; Reagent; 3 uL; 2 U/mL UDG
1c; Reagent; 3 uL; 1 uM AID
2a; Compound; 46 nL; Follow-up plates (0.64 uM - 10 mM)
2b; Control; 46 nL; ATA ([…] - 10 mM)
3; Time; 10 min; incubation at room temperature
5; Time; 4 hr; incubation at room temperature
6; Reagent; 4 uL; [2x] 250 mM NaOH
7; Time; 15 sec; centrifuge at 1000 rpm
8; Time; 30 min; incubation at room temperature
9a; Detection; fluorescence (Read 1: AID); EnVision (PerkinElmer) plate reader, 540 excitation and 590 emission filters
9b; Detection; fluorescence (Read 2: UDG); EnVision (PerkinElmer) plate reader, 560 excitation and 665 emission filters
NOTES (numbers refer to sequence above)
1a; Reagents were dispensed in a medium-binding black solid-bottom Greiner plates (789176F) using a BioRptr liquid dispenser. Dispense 3 uL of [4/3x] 1 uM AID (provided by Kohli lab) and [4/3x] 2 U/mL UDG (NEB M0280L) into columns 1, 2, 5 to 48.
1b; Dispense 3 uL of [4/3x] 2 U/mL UDG into column 3.
1c; Dispense 3 uL of [4/3x] 1 uM AID into column 4.
2b; 10 mM Aurintricarboxylic Acid (Sigma A1895) (ATA, 8-point, n = 2, 1:2.5 dilution in column 2) double pin-transferred (Dip Factor = 2) using the Kalypsys (Wako USA) pintool equipped with a 1536 pinhead for a [final] range of 186 nM - 114 uM.
3; Room temperature incubation.
4; Dispense 1 uL of substrate mixture from the Kohli lab [4x] […] DJC20 and [4x] 250 nM DJC23 into columns 1 to 48 .
5; Room temperature incubation.
6; Dispense 4 uL of substrate mixture [2x] 250 mM NaOH into columns 1 to 48.
7; Centrifugation step to remove bubbles.
8; Room temperature incubation
9a; Fluorescence signal (column label AID) was read using the EnVision plate reader. Excitation filter = 540(8) nm, barcode = 311; Emission filter = 590(20) nm, barcode = 217; Mirror = D555, barcode = 405.
9b; Fluorescence signal (column label UDG) was read using the EnVision plate reader. […]

Compound | activity, negative = inhibition [%] | Potency
NC1CCN(c2cccc(Cl)n2)CC1 | 15 | 
CN1CCN(C2Cc3ccccc3Sc3ccc(Cl)cc32)CC1 (stereo not given) | 3.63 | 
O=C1N=C(O)CN1/N=C/c1ccc(-c2ccc([N+](=O)[O-])cc2)o1 | 11 | 
CN(C)CCOC(C)(c1ccccc1)c1ccccn1 (stereo not given) | 6.16 | 
CC(C)C(=O)c1c(C(C)C)nn2ccccc12 | 4.87 | 
CC1=C(CC(=O)O)c2cc(F)ccc2/C1=C\c1ccc(S(C)(=O)=O)cc1 | 3.92 | 
CCN(CC)CCCC(C)Nc1c2ccc(Cl)cc2nc2ccc(OC)cc12 (stereo not given) | -3.8 | 
CCCn1cnc2c1c(=O)n(CCCCC(C)=O)c(=O)n2C | 12.5 | 
COc1ccc(Cl)cc1C(=O)NCCc1ccc(S(=O)(=O)NC(=O)NC2CCCCC2)cc1 | 11.3 | 
CCN(CC)C(C)CN1c2ccccc2Sc2ccccc21 (stereo not given) | -12 | 
CSc1ccc2c(c1)C(N1CCN(C)CC1)Cc1ccccc1S2 (stereo not given) | -3.08 | 
N=c1c[n+](N2CCOCC2)[n-]o1 | -1.26 | 
CN(C)CCC=C1c2ccccc2CCc2ccccc21 | 4.69 | 
NC(=O)c1ncn([C@@H]2O[C@H](CO)[C@@H](O)[C@H]2O)n1 | 10.6 | 
CCN(CC)CCNC(=O)c1cc(Cl)c(N)cc1OC | 11 | 
CC(CN1c2ccccc2Sc2ccccc21)N(C)C (stereo not given) | -1.92 | 
C#CCN(C)Cc1ccccc1 | 2.43 | 
CN(C)CCCN1c2ccccc2Sc2ccc(Cl)cc21 | 8.77 | 
C[C@]12C[C@H](O)[C@H]3[C@@H](CCC4=CC(=O)CC[C@@]43C)[C@@H]1CC[C@@H]2C(=O)CO | 7.55 | 
CNCC(O)c1ccc(O)c(O)c1 (stereo not given) | 7.11 | 

Compound | activity, negative = inhibition [%] | Potency
CC[C@H]1CN2CCc3cc(OC)c(OC)cc3[C@@H]2C[C@@H]1C[C@H]1NCCc2cc(OC)c(OC)cc21 | 1.62 | 
OCCN1CCN(CCCN2c3ccccc3Sc3ccc(Cl)cc32)CC1 | 0.479 | 
CC(C)(C)c1onc(OCP(=O)(O)O)c1CC(N)C(=O)O (stereo not given) |  | inactive
CC1=C(/C=C/C(C)=C/C=C/C(C)=C/C(=O)O)C(C)(C)CCC1 | 11 | 
CNC(=O)Oc1ccc2c(c1)[C@]1(C)CCN(C)[C@@H]1N2C | 5.51 | 
CNCCCC1c2ccccc2C=Cc2ccccc21 | 12.2 | 
OCc1cc(C(O)CNCCCCCCOCCCCc2ccccc2)ccc1O (stereo not given) | -1.04 | 
Nc1ncnc2c1ncn2[C@@H]1O[C@H](CO)[C@@H](O)[C@H]1O | 14.5 | 
NC(N)=NCCC[C@H](N)C(=O)O | 3.83 | 
CC1=C(CC(=O)O)c2cc(F)ccc2/C1=C\c1ccc(S(C)=O)cc1 (stereo not given) | 4.89 | 
COCCOC(=O)C1=C(C)NC(C)=C(C(=O)OC/C=C/c2ccccc2)C1c1cccc([N+](=O)[O-])c1 (stereo not given) | 1.96 | 
CCCCCCCCCCCCCCCC(=O)NCCO | 9.47 | 
CC(C(O)c1ccc(O)cc1)N1CCC(Cc2ccccc2)CC1 (stereo not given) | 6.95 | 
CSc1ccc2c(c1)N(CCC1CCCCN1C)c1ccccc1S2 (stereo not given) | -0.445 | 
CC(=O)OCC(=O)[C@@]1(O)CC[C@H]2[C@@H]3CCC4=CC(=O)CC[C@]4(C)[C@H]3C(=O)C[C@@]21C | 4.64 | 
C=Cc1c(C)c2cc3[nH]c(cc4nc(cc5nc(cc1[nH]2)C(C)=C5CCC(=O)O)C(CCC(=O)O)=C4C)c(C)c3C=C | 119 | 
C[C@](N)(Cc1ccc(O)cc1)C(=O)O | 5.85 | 
CN(C)CC[C@@H](c1ccc(Cl)cc1)c1ccccn1 | 11.9 | 
Nc1cc(=O)[nH]c(N)n1 | 13 | 
C[C@]12CC[C@@H]3c4ccc(O)cc4CC[C@H]3[C@@H]1CCC2=O | 9.54 | 
